Most compounds without a hit are left out; they make up all but 9.2% or so of the library.
ELG1 repair inh – ELG1-dependent DNA repair inhibition; 2.3% of 330,000 active; Potency, µM (titrated, usually from 46.1 µM), actives largely listed as inhibitors; HEK293T ELG1-luciferase reporter, luminescence, 16 h; DNA damage induced by 5-fluorouridine; note: nearly all actives have a fitted effect of over 55% in size
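Step one: seed 2,000 cells per well. Step two: pin-transfer compound or DMSO alongside 5-fluorouridine. Step three: incubate 16 hr, 37 °C, 5% CO2. Step four: add ONE-Glo, wait 30 min, read luminescence.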
Rab9 promoter act – Rab9 promoter activation; Huh7 Rab9 promoter-luciferase reporter, luminescence, 24 h; Potency, µM (titrated, usually from 9.22 µM), actives largely listed as activators; 2.8% of 320,000 active; AID 485297; note: nearly all actives have a fitted effect of over 60% in size
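Cell-based reporter: Huh7 stable for Rab9 promoter-driven luciferase, plated in reduced-serum medium with 10% FBS at 1500 cells/well, compound-treated 24 h at 37 °C, luminescence read after 10 min reagent.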
ELG1 genotox – genotoxicity induction in ELG1-luciferase HEK293T cells; HEK293T ELG1-luciferase reporter, luminescence, 16 h; Potency, µM (top dose mostly 46 µM), most hits filed as activators; 1.3% of 330,000 active; note: nearly all actives have a fitted effect of over 60% in size
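Luminescence read-out: rising ELG1-luciferase signal, reflecting elevated ELG1 protein under genetic stress, flags genotoxic compounds. Cells were treated for 16 hr at 37 °C before ONE-Glo detection.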
NPC1 prom act – NPC1 promoter activation. Huh7 NPC1 promoter luciferase reporter, 24 h. Potency, µM (top dose mostly 9.22 µM), most hits filed as activators. 2.4% of 320,000 active. AID 485313; note: nearly all actives have a fitted effect of over 60% in size
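Huh7 reporter cells (NPC1 promoter driving luciferase) are dosed with compound for 24 h at 37 °C, 5% CO2; luciferase detection reagent is then added and luminescence measured after 10 min at ambient temperature.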
SMN2 splice enh – enhancers of SMN2 splice variant expression; 2.8% of 210,000 active; AID 1458; HEK293 SMN2-luciferase splicing reporter, luminescence, 30-36 h; Potency, µM (doses to about 46.1 µM), actives largely listed as activators; note: nearly all actives have a fitted effect of over 55% in size
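HEK293 cells carry an SMN2 […]–luciferase reporter in which exon 7 inclusion puts luciferase in frame. Cells were plated 10-12 h before compound addition, then incubated 30-36 h at 37C. ONE-Glo luminescence was read; sodium butyrate at 4.5 mM final served as control.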
FLuc counter – inhibits or activates purified firefly luciferase, miR-21 counter-screen; purified FLuc, Km substrates, luminescence inhibition; P08659; Potency, µM (highest dose often 57.5 µM), hits mostly inhibitors; 6.9% of 360,000 active; note: nearly all actives have a fitted effect of over 55% in size
Target sequence (P08659 whole entry, looked up): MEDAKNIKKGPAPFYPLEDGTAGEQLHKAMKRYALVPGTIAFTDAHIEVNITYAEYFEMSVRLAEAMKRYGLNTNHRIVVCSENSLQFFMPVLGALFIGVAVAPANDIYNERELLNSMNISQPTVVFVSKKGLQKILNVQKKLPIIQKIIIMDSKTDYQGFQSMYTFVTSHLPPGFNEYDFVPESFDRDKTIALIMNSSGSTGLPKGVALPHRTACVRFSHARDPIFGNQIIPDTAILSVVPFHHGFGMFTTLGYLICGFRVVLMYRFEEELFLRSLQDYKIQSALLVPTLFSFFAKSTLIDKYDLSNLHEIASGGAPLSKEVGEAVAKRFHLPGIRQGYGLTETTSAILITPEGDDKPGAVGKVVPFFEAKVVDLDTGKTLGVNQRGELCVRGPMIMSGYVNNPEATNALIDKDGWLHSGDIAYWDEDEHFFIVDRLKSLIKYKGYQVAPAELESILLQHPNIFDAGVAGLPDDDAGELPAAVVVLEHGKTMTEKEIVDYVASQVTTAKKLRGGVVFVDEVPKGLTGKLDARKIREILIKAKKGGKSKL
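Biochemical qHTS of compounds, final roughly 60 µM downward over six points, against 10 nM purified firefly luciferase using Km concentrations of substrates (10 uM D-luciferin, 10 uM ATP) in Tris acetate pH 7.5 buffer; luminescence output.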
A number is an active result; i = inactive; ? = inconclusive; nt = no result given; [ ] = dose if it differs, or a comment. Calls come from the whole dose curve; as a rule, active = well fitted curve in the direction sought with a large enough effect; inconclusive = small, poorly fitted or top-dose-only effect, or another doubt; inactive = no such curve, though single readings can be large; an effect the other way counts as inactive or inconclusive.

SMILES	ELG1 repair inh	Rab9 promoter act	ELG1 genotox	NPC1 prom act	SMN2 splice enh	FLuc counter
Cc1cccc(-c2nnc(SCC(=O)N3CCCCC3)o2)c1	nt	nt	nt	nt	4.5µM	?
COc1ccccc1C(=O)Oc1ccccc1C(=O)Nc1ccccc1	?	i	i	i	nt	?
C=N[C@H](C(=O)N[C@@H]1C(=O)N2[C@@H]1SC(C)(C)[C@@H]2C(=O)O)c1ccccc1	nt	nt	nt	nt	i	nt
O=C(O)c1ccc(N/N=C/C=C/c2ccccc2[N+](=O)[O-])cc1	?	1.4µM	?	1.4µM	8.9µM	3.4µM
Nc1ccc(F)cc1F	nt	nt	nt	nt	i	nt
O=C(N/N=C\c1ccc2c(c1)OCO2)c1ccc(Cn2cc(Br)c([N+](=O)[O-])n2)o1	i	i	i	i	nt	6µM
O=C(CS(=O)(=O)c1cccc2nsnc12)N1CCN(c2ccc(F)cc2)CC1	nt	nt	nt	nt	nt	i
O=C(CNC(=O)c1ccccc1F)OCn1nnc2ccccc2c1=O	?	i	i	i	nt	i
O=C(C1CCCN(S(=O)(=O)c2cccc3nsnc23)C1)N1CCc2ccccc2C1 (stereo unspecified)	16µM	i	i	i	i	i
Oc1cccc(/C=C/c2ccc3cccc(O)c3n2)c1	?	i	?	?	nt	1.51µM
Cc1sc2ncnc(N/N=C/c3ccc(O)cc3)c2c1C	?	i	i	i	i	19µM
Clc1ccc2nc(N3CCCCC3)[nH]c2c1	?	1.4µM	2.1µM	1.6µM	14µM	4.8µM
COc1ccccc1NC(=O)Nc1nc2ccc(S(N)(=O)=O)cc2s1	?	3.98µM	?	?	nt	?
COc1ccc(OCC(=O)NNC(=O)c2ccccc2OCc2c(C)noc2C)cc1	i	i	i	i	nt	i
CC1SC(=Nc2ccccc2)N(S(=O)(=O)c2ccccc2)C1=O (stereo unspecified)	i	i	i	i	nt	i
COc1cccc(C2CC(c3c(-c4ccccc4)c4cc(Cl)ccc4[nH]c3=O)=NN2S(C)(=O)=O)c1OC (stereo unspecified)	23µM	i	i	i	i	i
O=S(=O)(c1ccc(NC(=S)N2CCN(c3ccc(O)cc3)CC2)cc1)N1CCOCC1	8.2µM	i	i	i	i	i
CC(C)OC(=O)c1cc2ccccc2oc1=O	i	i	i	i	i	i
CCOCCCNC(=O)CN(c1cc([N+](=O)[O-])ccc1OC)S(C)(=O)=O	i	i	i	i	nt	i
Cc1ccc(Cl)cc1Nc1nc(-c2sc(NC(=O)c3cccc(Cl)c3)nc2C)cs1	i	i	i	i	i	i
O=C(Oc1ccccc1)c1ccc(NC(=O)c2ccco2)cc1	?	i	?	i	i	2.69µM
Cc1ccc(Cl)cc1N1CCN(C(=O)C2CCN(c3nnc(-n4cccc4)s3)CC2)CC1	8.2µM	i	?	i	i	i
O=[N+]([O-])c1ccc(NN=C2c3ccccc3Cc3ccccc32)c([N+](=O)[O-])c1	nt	nt	nt	nt	i[9.22 µM]	nt
CCOC(=O)N1CCC(NC(=O)CSCc2nc(-c3ccc(OCC)cc3)oc2C)CC1	13µM	i	i	i	nt	i
CS(=O)(=O)c1ccc2c(c1)sc1nc(=O)c(/C=C3/C=CC(=O)C(O)=C3)c(N)n12	?	i	?	i	nt	4.78µM
SMILES	ELG1 repair inh	Rab9 promoter act	ELG1 genotox	NPC1 prom act	SMN2 splice enh	FLuc counter
Cc1nc2ccccc2n1CC(=O)NCc1ccccc1	i	i	?	i	nt	i
O=C(N/N=C/c1ccccn1)c1cc(-c2cccc3ccccc23)n[nH]1	i	i	i	i	i	?
FC(F)(F)c1cc(NC2CCCCC2)ccn1	8.2µM	i	i	i	nt	i
CNC(=O)c1cc(C(=O)c2ccc(C(F)(F)F)cc2)c[nH]1	?	i	?	i	nt	?
C/C(=N\NC(=O)c1n[nH]c2c1CCC2)c1ccco1	?	0.5µM	?	?	nt	2.7µM
Clc1ccc(-n2ncc3c(NCCN4CCOCC4)ncnc32)cc1	?	i	3.66µM	i	i	6.75µM
O=c1c2ccccc2nc2c3ccccc3c(Cl)nn12	i	i	i	i	i	i
COCCc1nn2c(=O)cc(COC(=O)COc3ccc(F)cc3)nc2s1	nt	nt	nt	nt	nt	i
COc1c(C(=O)Nc2ccc(Cc3ccncc3)cc2)ccc2ccccc12	?	i	i	i	i	19µM
CCOC(=O)c1ccc(COc2ccc(C(C)C)cc2)o1	?	0.501µM	?	0.631µM	nt	15.1µM
CCc1ccccc1NC(=O)CN1C(=O)CCn2nc(-c3cccn3C)cc21	nt	nt	nt	nt	nt	i
CCOc1cc(/C=N/NC(=O)c2cc(C)n(-c3ccc(F)cc3)c2C)ccc1O	?	i	i	i	nt	?
O=C(O)CN(CC(=O)O)c1ccccc1	nt	nt	nt	nt	i[9.22 µM]	nt
COc1ccccc1CNC(=O)COc1ccc(S(=O)(=O)N2CCCC2)cc1	i	i	i	i	nt	i
Cc1ccc(C(C(=O)NCc2ccc(F)cc2)N(Cc2ccco2)C(=O)c2snc(C(N)=O)c2N)o1 (stereo unspecified)	20.6µM	i	i	i	nt	i
Cc1nc(-c2cccc(NC(=O)c3cccs3)c2)cs1	?	i	i	i	i	24µM
Brc1ccc(-c2ccccc2)cc1	i	i	i	i	i	i
O=C(Nc1ccccn1)c1ccc2c(c1)OCO2	?	1.3µM	?	3.2µM	11µM	12µM
Cc1nc(S/C(=C/c2ccc(-c3cc(Cl)ccc3C)o2)C(=O)O)n[nH]1	i	i	i	i	nt	27µM
CC(=Nc1ccc(C)cc1C)c1sc2ccccc2c1O	?	3.5µM	?	?	11µM	0.76µM
CCCc1nnc(NC(=O)c2cc3ccccc3oc2=O)s1	?	i	i	i	i	i[2.3 µM]
CCOCCCn1c(SCC(=O)Nc2ccccc2OC)nc2c(oc3ccccc32)c1=O	nt	nt	nt	nt	i	i
Cc1cccc(NC(=O)CCCN2C(=O)C(c3ccccc3)Oc3cccnc32)c1C (stereo unspecified)	i	i	i	i	nt	i
Cc1ccc(CN2CCN(CC(C)C)C(CCO)C2)s1 (stereo unspecified)	?	?	?	i	nt	17µM
COc1cc(/C=C/C(=O)OCC(=O)NCc2cccs2)ccc1OCC#N	i	i	i	i	i	i
SMILES	ELG1 repair inh	Rab9 promoter act	ELG1 genotox	NPC1 prom act	SMN2 splice enh	FLuc counter
O=C(NNC(=O)c1ccc(-c2ccccc2)cc1)Nc1ccccc1F	i	i	i	i	nt	i
CCOc1ccc(/C=N/Nc2cc(C)nc(N3CCOCC3)n2)cc1	?	i	i	i	nt	1.3µM
CC1CN(C(=O)c2cccn(Cc3c(Cl)cccc3Cl)c2=O)CC(C)O1 (stereo unspecified)	i	i	i	i	i	i
Cc1ccc(NC(=O)c2ccccc2)cc1C	?	i	i	i	nt	15.1µM
COc1ccc(OC)c(N=c2oc3cc(O)ccc3cc2C(N)=O)c1	?	i	i	i	i	21.3µM
Cc1cccnc1NC(=O)CCc1c[nH]c2ccccc12	i	i	i	i	nt	i
CC(C)(C)OC(=O)NCCCC[C@H](NC(=O)c1nc[nH]c1C(=O)NC1CCN(C(=O)OC(C)(C)C)CC1)C(=O)OC(C)(C)C	16µM	i	i	i	nt	i

From PubChem BioAssay
